Target: T1, Discoidin domain-containing receptor 2 (Homo sapiens) (UniProt Q16832)
T1 sequence (whole entry): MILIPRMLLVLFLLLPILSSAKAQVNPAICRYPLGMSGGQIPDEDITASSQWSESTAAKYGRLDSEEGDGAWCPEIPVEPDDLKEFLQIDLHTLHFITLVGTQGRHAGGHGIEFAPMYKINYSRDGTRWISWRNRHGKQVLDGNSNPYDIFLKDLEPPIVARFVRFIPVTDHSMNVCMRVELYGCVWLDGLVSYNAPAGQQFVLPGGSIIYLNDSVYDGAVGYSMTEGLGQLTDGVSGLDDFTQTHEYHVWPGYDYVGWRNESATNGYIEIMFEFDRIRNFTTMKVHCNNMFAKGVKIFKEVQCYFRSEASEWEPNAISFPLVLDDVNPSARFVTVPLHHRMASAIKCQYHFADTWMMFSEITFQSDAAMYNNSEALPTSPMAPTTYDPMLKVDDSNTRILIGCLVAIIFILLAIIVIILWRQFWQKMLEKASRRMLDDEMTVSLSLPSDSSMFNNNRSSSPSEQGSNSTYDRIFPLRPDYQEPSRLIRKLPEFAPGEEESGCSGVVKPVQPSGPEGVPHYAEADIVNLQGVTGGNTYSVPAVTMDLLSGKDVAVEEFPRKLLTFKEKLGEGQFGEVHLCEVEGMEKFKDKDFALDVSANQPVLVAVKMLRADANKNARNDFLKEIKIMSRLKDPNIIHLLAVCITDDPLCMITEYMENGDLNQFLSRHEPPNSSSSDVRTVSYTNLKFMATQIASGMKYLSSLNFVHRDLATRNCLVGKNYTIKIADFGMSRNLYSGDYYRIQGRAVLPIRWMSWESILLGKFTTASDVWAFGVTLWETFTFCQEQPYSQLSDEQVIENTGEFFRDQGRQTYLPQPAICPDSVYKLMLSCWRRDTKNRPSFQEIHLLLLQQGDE
Settings: at 0.1 µM
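Note: reported values are mean percent inhibition of DDR2.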

Q: With `O=C(Nc1n[nH]c2cc(-c3ccc(F)cc3)ccc12)C1CC1` as the molecule, how does the inhibition read?
A: 2.28%

Q: With `CNC(=O)c1cccc(C#Cc2cncnc2Nc2ccc(OCc3cccc(F)c3)c(Cl)c2)c1` as the molecule, how does the inhibition read?
A: 0.18%

Q: With `COc1cccc(-c2c[nH]c3c(N/N=C/c4ccncc4)ncnc23)c1` as the molecule, how does the inhibition read?
A: 3.82%

Q: `CCn1c(-c2nonc2N)nc2cnc(Oc3cccc(NC(=O)c4ccc(N(C)C)cc4)c3)cc21` was tested. Which inhibition did it give?
A: 1.4%

Q: With `COc1ccc(-c2cc3c(N)ncnc3o2)cc1` as the molecule, how does the inhibition read?
A: -0.42%

Q: `c1ccc(-c2nc3n(c2-c2ccc4c(c2)OCO4)CCC3)nc1` was tested. Which inhibition did it give?
A: 0.99%

Q: `FC(F)(F)c1cccc(-c2nn3ncccc3c2-c2ccnc(Nc3ccc4c(c3)OCCO4)n2)c1` was tested. Which inhibition did it give?
A: 1.27%

Q: For `CC(C)COC(=O)c1ccc2c(c1)/C(=C/Nc1ccc(S(N)(=O)=O)cc1)C(=O)N2`, which inhibition is on record?
A: -1.05%

Q: For `COc1ccc(-c2nn3ncccc3c2-c2ccnc(Nc3ccc4c(c3)OCCO4)n2)cc1`, which inhibition is on record?
A: 17.7%

Q: For `CN1CCC(n2cnc(-c3ccc(F)cc3)c2-c2ccnc(N)n2)CC1`, which inhibition is on record?
A: 0.93%

Q: Which inhibition does the source give for `N#Cc1c(NC(=O)c2ccc(F)cc2)sc2c1CCCC2` here?
A: 0.36%

Q: With `COC(=O)Nc1nc2ccc(S(=O)(=O)c3ccc(NC(=O)Nc4cc(C(F)(F)F)ccc4F)cc3)cc2[nH]1` as the molecule, how does the inhibition read?
A: 10.3%

Q: `NS(=O)(=O)c1ccc(N/N=C2\C(=O)Nc3ccc4ncccc4c32)cc1` was tested. Which inhibition did it give?
A: 0.92%

Q: Which inhibition does the source give for `[O-][S+]1CCN(Cc2ccc(-c3ccc4ncnc(Nc5ccc(OCc6cccc(F)c6)c(Cl)c5)c4c3)o2)CC1` here?
A: 2.52%

Q: Which inhibition does the source give for `Cc1cccc2c1NC(=O)/C2=N\Nc1ccc(S(N)(=O)=O)cc1` here?
A: 1.44%

Q: How did the inhibition turn out when `CS(=O)(=O)CCNCc1ccc(-c2ccc3ncnc(Nc4ccc(OCc5ccccc5)c(C(F)(F)F)c4)c3c2)o1` was run?
A: 1.76%

Q: `CC(=O)Nc1cccc(C#Cc2cncnc2Nc2ccc(OCc3cccc(F)c3)c(Cl)c2)c1` was tested. Which inhibition did it give?
A: 4.51%

Q: `Nc1nc(-c2cccc(Cl)c2)c(-c2ccc3ncccc3n2)s1` was tested. Which inhibition did it give?
A: -0.28%

Q: With `CNC(=O)c1cncc(/C=C/c2ccccc2Cl)c1` as the molecule, how does the inhibition read?
A: -0.31%

Q: With `CCn1c(-c2nonc2N)nc2c(C#CC(C)(C)O)ncc(OC3CCNCC3)c21` as the molecule, how does the inhibition read?
A: 0.94%

Q: How did the inhibition turn out when `CCn1c(-c2nonc2N)nc2ccccc21` was run?
A: 1.73%

Q: How did the inhibition turn out when `Cc1ccc(O)cc1Nc1ccnc2cc(-c3ccccn3)ccc12` was run?
A: 20.3%

Q: Which inhibition does the source give for `Nc1ncc(-c2cccc(S(N)(=O)=O)c2)c2scc(-c3ccc(F)c(Cl)c3)c12` here?
A: 2.61%

Q: How did the inhibition turn out when `COc1cc2c(cc1Nc1nc(Nc3ccsc3C(N)=O)c3cc[nH]c3n1)N(C(=O)CN(C)C)CCC2(C)C` was run?
A: 4.88%

Q: With `COc1ccc2[nH]c3c4[nH]c5ccc(OC)cc5c4c4c(c3c2c1)C(=O)NC4=O` as the molecule, how does the inhibition read?
A: 2.8%

Q: For `Fc1ccc(-c2nn3ccccc3c2-c2ccncc2)cc1`, which inhibition is on record?
A: 1.72%

Q: How did the inhibition turn out when `COc1ccc(-c2cc(-c3c[nH]nc3-c3ccccn3)ccn2)cc1` was run?
A: 2.09%

Q: Which inhibition does the source give for `c1cc(-c2cnn3nc(N4CCOCC4)ccc23)nc(NC2CC2)n1` here?
A: 1.38%

Q: For `NS(=O)(=O)c1ccc(Nc2ncc(-c3ccccc3)o2)cc1`, which inhibition is on record?
A: 1.76%

Q: Which inhibition does the source give for `CCN(CC)S(=O)(=O)c1ccc(OC)c(Nc2ncc(-c3ccccc3)o2)c1` here?
A: 7.09%

Q: How did the inhibition turn out when `CC(=O)NCc1cccc(C#Cc2cncnc2Nc2ccc(OCc3cccc(F)c3)c(Cl)c2)c1` was run?
A: 1.32%

Q: `COc1ccc(-c2oc3ncnc(N)c3c2-c2ccc(NC(=O)Nc3cc(C(F)(F)F)ccc3F)cc2)cc1` was tested. Which inhibition did it give?
A: 56.3%

Q: Which inhibition does the source give for `CCn1cc(-c2ccnc3[nH]ccc23)c(-c2cccc(NC(=O)Nc3ccc(OCc4ccccc4)cc3)c2)n1` here?
A: 2.59%
